Results filed as inconclusive are left out. Activity calls are given as the source filed them. Calls come from the whole dose curve; as a rule, active = well fitted cell-killing curve with a large enough effect; inconclusive = small, poorly fitted or top-dose-only effect, or effect the other way; inactive = no such curve, though single readings can be large or run the other way.
% is set by controls: 0 for no effect and ±100 for the full control effect; potency is the fitted concentration of half-maximal effect.

This assay has as its system SKOV3. As to the kind of experiment: Confirmatory qHTS for gynecologic anti-cancer compounds from libraries of approved drugs and bioactive compounds. Note: nearly all actives have a fitted effect of over 55% in size. The note with it: gynecologic cancer cell panel viability, ATPlite luminescence, 48 h; series mostly up to 57.6 µM. In short, it runs like this:
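ATP-based luminescent viability (ATPlite) after 48 h drug treatment at 37 °C, 5% CO2, across 57.5 uM–0.977 nM in 1:3 steps. Cells seeded at 1,000 per well 16 h beforehand; IC50 values computed, HEK 293T as selectivity control.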
As to `Cc1cnc(CNC(=O)c2c(=O)c3ccc(N4CCCN(C)CC4)nc3n3c2sc2ccccc23)cn1`, the activity change, negative = viability loss was 5.48% [at 10.7 µM] (inactive).
`Cc1ccc(C(=O)Nc2cccc(C(F)(F)F)c2)cc1-c1ccc2nc(NCCN3CCOCC3)ncc2c1`: the Potency was 12.2 µM (active).
For `CC(=O)Nc1cccc(-n2c(=O)n(C3CC3)c(=O)c3c(Nc4ccc(I)cc4F)n(C)c(=O)c(C)c32)c1`, the Potency was 0.306 µM (active).
For the compound `O=C(O)C1(Cc2cccc(Nc3nccs3)n2)CCC(Oc2cccc(Cl)c2F)CC1` (centres undefined), the Potency result is “inactive”.
Same read-out and setting: the entry for `O=c1cc(CN2CCOCC2)occ1OCCCCCSc1ccnc2cc(C(F)(F)F)ccc12` is “inactive”; for `CCN1CCN(Cc2ccc(-c3cc4c(NC(C)c5ccccc5)ncnc4[nH]3)cc2)CC1` (centres undefined) it is 17.2 µM (active).
Turning to `Cc1nc(NC(=O)N2CCCC2C(N)=O)sc1-c1ccnc(C(C)(C)C(F)(F)F)c1` (centres undefined), the Potency was 0.685 µM (active).
On to `CC(=O)NCC(=O)N1C2CCC1c1cc(Nc3ncc(C(F)(F)F)c(NC4CCC4)n3)ccc12` (centres undefined), for which the Potency was 17.2 µM (active).
For `O=C(Nc1cn[nH]c1-c1nc2ccc(CN3CCOCC3)cc2[nH]1)NC1CC1`, the Potency was 7.69 µM (active).
On to `CCS(=O)(=O)N1CCN(c2ccc(Nc3ncc(C(N)=O)c(NC4CC4)n3)cc2)CC1`, for which the Potency was 15.3 µM (active).
Still for that read-out and setting: the value for `Cc1cncc2cccc(S(=O)(=O)N3CCCN(C(=O)CN)C[C@@H]3C)c12` was “inactive”; that for `COc1cc(N2CCC(N)CC2)ccc1Nc1ncc(Cl)c(-c2c[nH]c3ccccc23)n1` was 21.7 µM (active).
Regarding `CC(C)n1c(/C=C/[C@@H](O)C[C@@H](O)CC(=O)O)c(-c2ccc(F)cc2)c2ccccc21`, the Potency is 1.72 µM (active).
The same measure, in the same setting: the figure for `O=C1c2c(O)ccc(O)c2C(=O)c2c(NCCNCCO)ccc(NCCNCCO)c21` is 0.544 µM (active); for `NC(=O)c1ccc2nc(-c3ccc(Oc4ccc(Cl)cc4)cc3)[nH]c2c1` it is “inactive”.
On the same count and under the same terms, the value for `O=C(NOCC1CC1)c1ccc(F)c(F)c1Nc1ccc(I)cc1Cl` was “inactive”; that for `CN(C)C/C=C/C(=O)Nc1cc2c(Nc3ccc(F)c(Cl)c3)ncnc2cc1OC1CCOC1` (centres undefined) was “inactive”; that for `CNc1nc(Nc2ccc(C(=O)N3CCOCC3)cc2OC)ncc1Cl` was “inactive”.
In the case of `O=C(c1ccc(/C=C/c2n[nH]c3ccccc23)cc1)N1CCNCC1`, the Potency is 21.7 µM (active).
